Screen size: about 48,000 compounds; about 13,000 (27%) showed an effect of 50% or more. The list shows a part of the results.
System: Wolbachia pipientis
Assay: Anti-Wolbachia Cell-Based Screen
Format: functional
Set-up: scale not given: in the data most compounds retested in dose-response had high values
Conditions: 5 µM

| Compound | Percent Effect |
| --- | --- |
| CCC[C@H]1CN(c2nccc(NCC)n2)C[C@@H]1NS(=O)(=O)N(C)C | 9.452% |
| N#CCc1ccc(OCC(=O)NS(=O)(=O)c2cccs2)cc1 | 5.016% |
| CC(C)Cc1cc(C(=O)NC(C)(CO)CO)n(C)n1 | 11.8% |
| Cc1cccc(C(=O)N(CC(=O)O)CC(C)C)c1 | 94.29% |
| CN1C(=O)[C@H]2CC[C@@H]1CN(C(=O)c1sccc1S(N)(=O)=O)C2 | 0.6963% |
| CCN(C(=O)CN1CCN(CC(C)O)CC1)C1=CCCCC1 (stereo unspecified) | -11.46% |
| O=C(NCC1CCS(=O)(=O)C1)c1ccc(NC(=O)c2ccco2)cc1 (stereo unspecified) | 100.2% |
| CC(SCCC(=O)NC(N)=O)c1c(F)cccc1F (stereo unspecified) | -3.785% |
| Cl.Cl.Clc1cccc(C[C@@H]2NCCC[C@@H]2Nc2ccccc2)c1 | 167.6% |
| COc1ncccc1C(=O)N1CCCC1c1nc(-c2ccccc2)no1 (stereo unspecified) | -0.6104% |
| O=C(C1CC1)N1CCCCCC1C1CCN(c2ncccn2)CC1 (stereo unspecified) | -21.65% |
| CC(C)(C)C(=O)NCC(=O)NC1CC(c2cccc(Cl)c2)C1 (stereo unspecified) | -7.236% |
| Cl.Cn1nc(C2CCCN(Cc3ccc(F)cc3)C2)c2nccnc21 (stereo unspecified) | 103.8% |
| CCN1CCOCC2(CCCN(C(=O)c3ccccc3F)C2)C1.O=C(O)C(F)(F)F (stereo unspecified) | 106.1% |
| O=C(c1cnc(-c2ccccc2)s1)N1CCOC2(CCCC2)C1 | -9.958% |
| O=C(NCCNS(=O)(=O)c1cc(F)cc(F)c1)c1ccoc1 | 3.11% |
| NCCC(=O)N1CCC2(CC1)CN(C(=O)Cc1ccc(Cl)cc1)CCO2 | 115.1% |
| CC(C)CN1CC(C(=O)NCc2cccnc2-n2cccn2)CC1=O (stereo unspecified) | 126% |
| O=C(O)C(F)(F)F.O=c1ccc2c(n1CC1CCOCC1)CCN(Cc1ccoc1)CC2 | 125.5% |
| CN1CCCc2cc(CNC(=O)c3cc[n+]([O-])cc3)ccc21 | 106.3% |
| CC(C)C(C)(C#N)NC(=O)Cn1nnc(-c2cc3ccccc3o2)n1 (stereo unspecified) | -0.9006% |
| COC(=O)c1ccc(N2CCN(CCN3CCOCC3)C(C)C2)cc1 (stereo unspecified) | -3.012% |
| CC(C)(C)CN1CCCC2(CCN(C(=O)c3cn[nH]c3)C2)C1 (stereo unspecified) | -0.3441% |
| CCn1ncnc1C(C)NC(=O)C1CCN(Cc2ccco2)CC1 (stereo unspecified) | -16.37% |
| CCN(CC)C(=O)c1ccc(CNc2cncc(-n3cccn3)n2)cc1 | 118.2% |
| Cc1occc1C(=O)N1CCc2c(CNS(C)(=O)=O)cncc2C1.Cl | 99.94% |

| Compound | Percent Effect |
| --- | --- |
| CC(C)N1CCCC2(CCN(Cc3nncn3C(C)C)C2)C1=O (stereo unspecified) | 92.74% |
| CC(NCc1cnc(C2CCC2)s1)c1ccccc1-n1cccn1 (stereo unspecified) | -10.15% |
| CNC(=O)c1cccc(NC(=O)NCc2ccccc2)c1C | 3.946% |
| Cc1ccc(CN2CCC3(CC2)CC(c2cccnc2)CO3)s1.O=C(O)C(F)(F)F.O=C(O)C(F)(F)F (stereo unspecified) | -3.874% |
| Cc1cccc(N2CC[C@@H]3CN(Cc4csc(C)n4)CCO[C@@H]3C2)n1.O=C(O)C(F)(F)F.O=C(O)C(F)(F)F | -4.327% |
| Cc1ccc(N(C)S(=O)(=O)c2cc(C(=O)O)cs2)c(C)c1 | 115% |
| O=C(Nc1ccccc1OC1CCOC1)c1ccon1 (stereo unspecified) | -7.759% |
| Cc1cc(C2CCCN2C(=O)c2cc3c(s2)CCC3)on1 (stereo unspecified) | 4.731% |
| COc1ccc(Nc2ccc(C#N)cn2)cc1N1CCCC1=O | -10.87% |
| c1cc(C2CCN(Cc3nc(C4CC4)no3)CC2)[nH]n1 | 45.49% |
| O=C1CCC2(CCCN(C(=O)c3cccs3)C2)N1 (stereo unspecified) | -85.27% |
| CCS(=O)(=O)c1ccc2oc([C@H]3CCN(Cc4ccccc4)C3)nc2c1 | -9.259% |
| Cc1ccc(CN2CC[C@H]3[C@H](CC(Cn4cccn4)N3C)C2)s1.O=C(O)C(F)(F)F.O=C(O)C(F)(F)F.O=C(O)C(F)(F)F (stereo partly specified) | 96% |
| O=S(=O)(NCCc1nc(-c2cccnc2)n[nH]1)NCc1ccccc1 | -41.46% |
| c1ccc(CCn2cc(-c3nc(CN4CCOCC4)no3)nn2)cc1 | 7.795% |
| O=C(CN1CC(c2nc(-c3ccco3)no2)C1)NCC1CCCO1.O=C(O)C(=O)O (stereo unspecified) | 8.836% |
| CC(=O)c1ccc(C(=O)N2C[C@@H]3CC[C@H](C2)N(Cc2ccccc2)C3)s1 | -1.466% |
| COCCn1c2c(ccc1=O)CCN(C(=O)Cc1cccs1)CC2 | 99.02% |
| COCCN(Cc1ccoc1)C(=O)c1c(F)cccc1F | 126.9% |
| FC(F)(F)CCN(Cc1ccon1)C1CCC1 | 0.2197% |
| CCC(Nc1nccc(C2CCCC2)n1)c1ncccc1C (stereo unspecified) | -9.409% |
| O=C(CCn1ccc2ccccc21)N1CCN(Cc2cccnc2)CC1 | -2.767% |
| Cc1cc(NC(=O)NCC(C)O)n(C)n1 (stereo unspecified) | -6.671% |
| O=C(NC[C@]1(O)CN(Cc2ncccc2F)C[C@H]1O)c1cc[nH]n1 | 112.1% |
| COc1c(CNCc2cccc(CN3CCOCC3)c2)c(C)nn1C | -5.316% |
| Cn1ccc2c(C(=O)NCCCN3CCCC3)cccc21 | 7.133% |

| Compound | Percent Effect |
| --- | --- |
| Cc1cc(CN2CCN(C(c3ccccc3)c3ccccc3)CC2)no1 | -4.667% |
| c1ccc2c(c1)OCCC2NCc1ccc(N2CCOCC2)cc1 (stereo unspecified) | 6.608% |
| COc1ccc2c(c1)CC(NCc1cccc(NC(C)=O)c1)CC2 (stereo unspecified) | 5.004% |
| COc1c(C)cnc(CN2CCCCC2CCN2CCOCC2)c1C (stereo unspecified) | 0.5923% |
| Cc1csc2c(=O)n3c(nc12)CCN(C(=O)c1ccnn1C)CC3 | 126.7% |
| OCC(O)CSCc1cn(-c2ccc(Cl)cc2)nn1 (stereo unspecified) | -1.714% |
| Cc1nc2c(c(N3CCCC(CO)C3)n1)CCN(Cc1ccco1)CC2 (stereo unspecified) | -5.863% |
| COC(=O)C(C)NCc1ccc2[nH]c(C)c(C)c2c1 (stereo unspecified) | -1.475% |
| Cc1nn(C)c(C)c1-c1c(-c2ccccc2)ncn1[C@H](CO)C(=O)O | -8.389% |
| CNC(=O)[C@@H]1[C@@H](OC(=O)Nc2ccccc2)C(=O)N(C)C12CCNCC2 | 89.46% |
| CCCc1nn(C2CCCN(C(C)C)C2=O)c(=O)o1 (stereo unspecified) | -1.45% |
| COc1ccc(C(=O)N2CCN3C(=O)CNC(=O)[C@@H]3C2)cc1 | -1.212% |
| CC1CCN(C(=O)c2cn(-c3cc(N4CCOCC4)ncn3)cn2)CC1 | 4.259% |
| O=c1cc(N2CCCC2)cnn1CCc1cccc(F)c1 | 9.222% |
| O=C(C1CCCC1)N1CC2(CCN(C3COC3)C2)Cc2ccccc21 (stereo unspecified) | 95.07% |
| Cc1cccc(Nc2nccnc2C2CCCN(CC(=O)N(C)C)C2)n1 (stereo unspecified) | 110.8% |
| CN1CCN(C(=O)c2cc3c(s2)CCN3C(=O)C2CC2)CC1 | -4.007% |
| Cc1nc(C)n(CC2CCCN2Cc2nc3ccccc3nc2C)n1 (stereo unspecified) | -1.93% |
| Cc1nc(C)c(CCN2CCC(Oc3ccccc3F)CC2)s1 | -50.47% |
| Cn1cc(CN2CCN(Cc3nccn3C)CC2)cn1 | -17.17% |
| CCc1nccn1CC(=O)N1CCN(C2CCc3ccccc3C2)CC1 (stereo unspecified) | -21% |
| COCCc1noc(CN2CCCC2Cn2nc(C)nc2C)n1 (stereo unspecified) | 103.9% |
| COC(=O)CCC(=O)N(C/C=C/c1ccccc1)CCO | -11.86% |
| Cn1ccnc1-c1noc(NCc2ccc(Br)cc2)n1 | 0.2508% |
| CC1CN(S(=O)(=O)c2cc(S(C)(=O)=O)ccc2Br)c2cccnc2O1 (stereo unspecified) | -14.61% |
| CCc1nc(NS(=O)(=O)c2ccc(F)cc2C)no1 | -5.54% |

| Compound | Percent Effect |
| --- | --- |
| CC(CC(=O)Nc1ncn(CC(=O)N2CCCCCC2)n1)C1CC1 (stereo unspecified) | 14.79% |
| CC(C)CC(C(=O)N1CCCSCC1)N1CCCCC1=O (stereo unspecified) | -10.63% |
| CSc1ccsc1C(=O)NC(Cc1ccccc1)C(N)=O (stereo unspecified) | -23.55% |
| CCc1c(C(=O)NCC2CCS(=O)(=O)C2)cnn1-c1ccc(C)cc1 (stereo unspecified) | 0.07541% |
| COc1ccccc1C1CCN(C(=O)CN2C(=O)OC(C)(C)C2=O)CC1 | 112.8% |
| CCCc1nc(CN(CC)C(=O)c2ccc3[nH]cnc3c2)no1 | -17.17% |
| Cc1cc(C)n(C2CCCN(C(=O)c3ccc(F)cc3F)C2)n1 (stereo unspecified) | 0.0476% |
| CCn1nc(C)c2nc(C(C)C)nc(N3CCCCC3)c21 | -10.35% |
| COc1ccc(C2SC(C)=Nc3c2c(=O)[nH]n3C2CCCCC2)cc1O (stereo unspecified) | 9.619% |
| COCc1ccc(C(=O)N2CCN(CC=C(C)C)[C@@H]3CS(=O)(=O)C[C@@H]32)o1 | -1.241% |
| Cc1nc(CC(=O)N2CCC[C@H]2c2nc(C(C)C)no2)cs1 | -12.82% |
| CNC(=O)C(NC(=O)c1nccn2ccnc12)c1ccc(F)c(F)c1 (stereo unspecified) | 7.625% |
| C1CN(CC2CCOCC2)Cc2c(CN3CCOCC3)nnn2C1 | 2.088% |
| CCn1ccnc1S(=O)(=O)Cc1c(C)cc(C)c(C(C)=O)c1C | -13.95% |
| CN(Cc1nccs1)C1CCN(c2cccc(-c3cscn3)c2)CC1 | -5.707% |
| Cc1cc(C)n(C2CCN(S(=O)(=O)N3CCC(C)CC3)CC2)n1 | 84.26% |
| O=C(CN1CCS(=O)(=O)CC1)NC1CCCc2ccccc21 (stereo unspecified) | 8.057% |
| CCNC(=O)C(C)(C)NC(=O)NCc1cccc(Br)c1 | 5.794% |
| Cc1ncccc1Oc1nccnc1C1CCN(S(C)(=O)=O)CC1 | 120.9% |
| COc1ccccc1CC(C)(C)NC(=O)CN(C)C(C)C | 3.69% |
| CCc1ccc(C(=O)N2C[C@@H]3COC[C@@H](C(=O)NC)[C@@H]3C2)cc1 | -16.14% |
| O=C(CC[C@@H]1CCCN2CCCC[C@H]12)NCCc1nc(O)cc(O)n1 | -15.21% |
| CC(C)CCNC(=O)C1CCCN1C(=O)Nc1cccc(F)c1 (stereo unspecified) | 134.2% |

From ChEMBL document CHEMBL3988442, “University of Dundee, Small-Polar-MMV Screening Library” (2021)
